Rows were chosen to be rich in hits. Some 16% of all compounds tested hit in one or more screens of this group.
TDP1 block: qHTS Assay for Inhibitors of Tyrosyl-DNA Phosphodiesterase (TDP1); Potency, µM (highest dose often 130 µM), for the others: at the highest dose activity change, negative = inhibition, hits mostly inhibitors; 350,000 tested, 0.28% active; recombinant TDP1, AlphaScreen DNA substrate cleavage; AID 485290, 2010; Tyrosyl-DNA phosphodiesterase 1 (Homo sapiens), Q9NUW8; further: potency means the concentration at half of the fitted maximal effect; on the % scale 0 is the no-effect control and ±100 the full control effect; nearly all actives have a fitted effect of over 40% in size
Target sequence (Q9NUW8 whole entry, looked up): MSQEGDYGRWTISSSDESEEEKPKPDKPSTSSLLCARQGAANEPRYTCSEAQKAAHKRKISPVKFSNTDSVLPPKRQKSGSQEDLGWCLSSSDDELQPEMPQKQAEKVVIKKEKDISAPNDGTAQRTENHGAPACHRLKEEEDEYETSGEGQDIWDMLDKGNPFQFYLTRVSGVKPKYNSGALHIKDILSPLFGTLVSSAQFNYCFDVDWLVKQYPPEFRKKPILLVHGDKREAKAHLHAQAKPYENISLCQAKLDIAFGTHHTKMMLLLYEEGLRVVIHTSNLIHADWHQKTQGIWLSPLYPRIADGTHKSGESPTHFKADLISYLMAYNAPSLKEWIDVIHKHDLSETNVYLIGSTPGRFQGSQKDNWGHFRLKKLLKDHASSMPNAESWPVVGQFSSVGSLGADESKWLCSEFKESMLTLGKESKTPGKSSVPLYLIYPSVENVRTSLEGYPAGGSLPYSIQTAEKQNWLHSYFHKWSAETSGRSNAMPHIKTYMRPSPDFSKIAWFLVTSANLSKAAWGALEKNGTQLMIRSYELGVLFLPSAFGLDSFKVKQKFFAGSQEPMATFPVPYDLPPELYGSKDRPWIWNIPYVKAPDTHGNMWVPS
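Here, a 5' biotin and 3' phosphotyrosine-FITC DNA oligonucleotide reports Tdp1 activity: intact substrate bridges AlphaScreen beads, while cleavage leaves a 3' phosphate and drops signal. All incubations at room temperature.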
uPA surface inh: qHTS for Inhibitors of Cell Surface uPA Generation | AID 540303, 2011 | 330,000 tested, 0.31% active | Potency, µM (highest dose often 38.3 µM), for the others: at the highest dose activity change, negative = inhibition, hits mostly inhibitors | cell surface uPA generation assay, qHTS; active means well fitted inhibition curve with a large enough effect; inconclusive means small, poorly fitted or top-dose-only effect; inactive means no such curve, though single readings can be large or run the other way; tested in mouse RAW 264.7 cells; further: potency means the concentration at half of the fitted maximal effect; on the % scale 0 is the no-effect control and ±100 the full control effect; nearly all actives have a fitted effect of over 55% in size
DT40 TDP1 CPT: qHTS for Inhibitors of human tyrosyl-DNA phosphodiesterase 1 (TDP1): qHTS in cells in presence of CPT; chicken DT40 Tdp1-/-;hTDP1 cells + 20 nM CPT, ATP luminescence, 48 h; AID 686979, 2013; 420,000 tested, 12% active; Potency, µM (top dose mostly 46.2 µM), for the others: top-dose activity change, negative = growth inhibition, most hits filed as inhibitors; further: potency means the concentration at half of the fitted maximal effect; on the % scale 0 is the no-effect control and ±100 the full control effect; nearly all actives have a fitted effect of over 55% in size
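Chicken DT40 Tdp1-/- cells complemented with human TDP1, 400 cells/well, exposed to compounds plus 20 nM camptothecin for at least 48 h at 37 C; viability read as ATP content by CellTiter-Glo luminescence.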
TDP1 cell noCPT: qHTS for Inhibitors of human tyrosyl-DNA phosphodiesterase 1 (TDP1): qHTS in cells in absence of CPT; DT40 Tdp1-/- hTDP1 cells, no CPT, ATP luminescence, 48 h; Potency, µM (series often up to 46.2 µM), inactives show top-dose activity change, negative = growth inhibition, hits mostly inhibitors; 420,000 tested, 15% active; AID 686978, 2013; further: potency means the concentration at half of the fitted maximal effect; on the % scale 0 is the no-effect control and ±100 the full control effect; nearly all actives have a fitted effect of over 55% in size
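Seeded 400 DT40-hTDP1 cells/well (vehicle DMSO, no 20 nM CPT); pinned compounds; ≥48 hr at 37 °C; CellTiter-Glo luminescence as viability measure.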
miR-21 act: qHTS Assay for Modulators of miRNAs and/orActivators of miR-21; Potency, µM (doses to about 38.3 µM), inactives show at the top dose activity change, positive = activation, most hits filed as activators; HeLa miR-21 FLuc reporter, luciferase, 48 h; AID 2288, 2010; 340,000 tested, under 10 active;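 further: % of control where 0% means no effect; miR-21 action dims this reporter so a rising signal means less miR-21 action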
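Using DMEM plus 10% FBS, HeLa miR-21-FLuc cells are incubated with test compounds (final up to about 40uM) for 48 hours; firefly luciferase signal is then imaged following reagent-mediated lysis.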
* hit, by the source's call; ? = inconclusive; . = no result shown; ! = not active in a repeat; [ ] = dose if it differs, or a comment. Unless noted, the call rests on the fitted dose curve; in most records, active means well fitted curve in the direction sought with a large enough effect; inconclusive means small, poorly fitted or top-dose-only effect, or another doubt; inactive means no such curve, though single readings can be large; an effect the other way counts as inactive or inconclusive.

SMILES	TDP1 block	uPA surface inh	DT40 TDP1 CPT	TDP1 cell noCPT	miR-21 act
COc1ccc2o/c(=N\O)c(C(=O)Nc3ccc(C)cc3)cc2c1	5%	-4%	23µM*	?	-18%
CCCCCn1c(=O)c(C(=O)Nc2ccccc2C)c(O)c2ccccc21	.	2%	21%	2%	-35%
Brc1ccc2c(c1)-n1nncc1CN(CC1CCCCC1)C2	.	.	-19%	-27%	.
CCCCCn1c(=O)c(C(=O)Nc2cnccn2)c(O)c2ccccc21	-3%	-5%	4.1µM*	2.9µM*	-3%
CN1CCC2(CC1)c1ccccc1-c1ccccc12	.	6%	?	15µM*	.
O=c1c2ccccc2nc(-c2ccco2)n1-c1ccccc1	2%	0%	?	?	3%
CCCCCSc1cc(OC)c(CCN)cc1OC	11%	-8%	5.8µM*	2.9µM*	16%
O=C(C1CC(c2ccc(Cl)c(Cl)c2)=NO1)N1CCC2(CC1)OCCO2 (stereo unspecified)	5%	-4%	15µM*	15µM*	-53%
CC1(C)C(=O)C=C[C@@]2(C)C1=C(O)C(=O)[C@@]1(C)C2CC[C@@]2(C)C(c3ccoc3)C[C@H]3O[C@@]321 (stereo partly specified)	10%[56.1 µM]	.	12µM*	12µM*	.
Cc1cc(C)cc(NC(=O)Cn2c(=O)oc3cc(S(=O)(=O)N4CC(C)CC(C)C4)ccc32)c1 (stereo unspecified)	0%	?	?	?	23%
Cc1ccc(S(=O)(=O)Nc2ccc3c(c2)CC(=O)N([C@H](C)CO)C[C@@H](C)[C@H](CN(C)Cc2ccc(-c4ccccc4)cc2)O3)cc1	5%	?	?	?	.
O=c1[nH]c2ccccc2n1C1CCN(C(c2nnnn2Cc2ccccc2)C2CC2)CC1 (stereo unspecified)	.	.	16µM*	21µM*	.
CCNC(=O)[C@H]1O[C@@H](n2cnc3c(N)ncnc32)[C@H](O)[C@@H]1O	9%	-11%	-7%	-1%	-36%
C/C(=N\N1CCCCCC1)c1c(O)n(-c2ccc(C)cc2)c(=O)[nH]c1=O	-2%	-2%	1%	-25%	-40%
CC1=C2CCC3C4CCC(=O)[C@@]4(C)CCC3[C@]2(C)CCC1=O (stereo partly specified)	14%[56.1 µM]	.	-15%	-20%	.
CC(C)(C)NC(=O)CN1CCCN(C(=O)COc2ccc(Cl)c3ccccc23)CC1	-1%[56.1 µM]	2%	?	?	.
Cc1cccc(-n2ncc3c(NCc4ccccc4)ncnc32)c1	-1%	?	4.6µM*	6.5µM*	-13%
CCCCC/C=C\C/C=C\C/C=C\C/C=C\CCCCOC(CO)CO	-9%	.	.	.	.
COc1cc([C@@H]2c3cc4c(cc3[C@H](OC(C)=O)[C@H]3COC(=O)[C@@H]23)OCO4)cc(OC)c1OC	1%	.	1.1µM*	1.1µM*	.
CCCc1cc(N2CCN(c3cccc(C)c3C)CC2)n2cnnc2n1	2%	.	16µM*	18µM*	?
CC(=O)OC1CCC2(C)C3CCC4(C)C(OC(C)=O)CCC4C3C(C)C2(O)C1 (stereo unspecified)	.	2%	?	15µM*	.
Fc1ccc(NC(=S)N2Cc3ccccc3-n3nncc3C2)cc1	.	.	-5%	?	.
CCN(CCO)CCn1c(Cc2ccccc2)nc2c1c(=O)n(C)c(=O)n2C	.	.	-10%	-14%	.
Cc1ccc(NCc2cccn2-c2nnc(N3CCC(C(=O)NCc4ccc(OC(C)C)cc4)CC3)s2)cc1	9%	.	?	18µM*	26%
Cc1cc(OC(C)C(=O)NCc2ccncc2)c2c3c(c(=O)oc2c1)CCCC3 (stereo unspecified)	7%	-3%	23µM*	?	-1%

Screening results from PubChem.
